TDP1 cell CPT: growth inhibition of DT40 Tdp1-/-;hTDP1 cells with camptothecin (screen for TDP1 inhibitors). Potency, µM (doses to about 46.2 µM), hits mostly inhibitors. chicken DT40 Tdp1-/-;hTDP1 cells + 20 nM CPT, ATP luminescence, 48 h. AID 686979. 12% of 420,000 active; note: nearly all actives have a fitted effect of over 55% in size
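Chicken DT40 Tdp1-/- cells stably complemented with human TDP1 were seeded at 400 cells/well in medium containing 20 nM camptothecin, exposed to pin-transferred compounds, and grown at 37 °C for at least 48 hr. Viability was read as ATP luminescence.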
HT1080 IDH1KD tx: HT-1080 IDH1 knockdown cell toxicity (counter line) | HT-1080 IDH1 knockdown viability, ATP luminescence, 48 h | Potency, µM (series often up to 46.1 µM), usual class: cytotoxic | 2% of 360,000 active | AID 686971
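HT-1080-IDH1KD cells (IDH1 knocked down), 750/well in RPMI with 5% FBS, treated with compound 48 h at 37 degrees C. Viability by CellTiter-Glo luminescence, normalised to DMSO and no-cell wells; concentration-response curves classed.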
TGFb SMAD3 inh: TGF-b pathway inhibition; HepG2 CAGA-GFP TGF-b/SMAD3 reporter, GFP fluorescence, 18 h; TGF-beta stimulated, 500 pg/mL final; 1.2% of 410,000 active; Potency, µM (highest dose often 46.1 µM), most hits filed as inhibitors; note: nearly all actives have a fitted effect of over 65% in size
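Smad-responsive CAGA-GFP expression was quantified in HEPG2 cells exposed to compounds and 500 pg/mL final TGF-beta for 18 h at 37 degrees C; unstimulated wells defined full inhibition.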
HT1080-NT tox: kills 2HG-producing HT-1080-NT fibrosarcoma cells; HT-1080-NT fibrosarcoma viability, CellTiter-Glo ATP luminescence, 48 h; Potency, µM (titrated, usually from 46.1 µM), hits mostly cytotoxic; 1.6% of 360,000 active;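 note: NT is the 2HG producing partner of a matched IDH1 knockdown line; nearly all actives have a fitted effect of over 55% in size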
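HT-1080-NT fibrosarcoma cells (2HG-overproducing), 750 cells/well in RPMI with 5% FBS, dosed after 2 h and incubated 48 h at 37C. CellTiter-Glo luminescence normalized to DMSO and no-cell wells; concentration-response curves fitted and classed.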
HepG2 tox: HepG2 cytotoxicity, counter-screen for TGF-b inhibitors | HepG2 CAGA-GFP viability, ATP luminescence, 18 h | Potency, µM (doses to about 46.1 µM), hits mostly cytotoxic | 0.76% of 410,000 active | AID 588856
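CellTiter-Glo luminescence gave cytotoxicity after 18 hours at 37 degrees C. The cells were HepG2 CAGA-GFP in 1% FBS DMEM, stimulated with 500 pg/mL TGF-beta after compound addition. %Activity was normalised to no-cell wells (complete cell-killing) and DMSO (no toxicity), and curves were fitted and classified.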
DT40 TDP1 no CPT: qHTS for Inhibitors of human tyrosyl-DNA phosphodiesterase 1 (TDP1): qHTS in cells in absence of CPT. 15% of 420,000 active. Potency, µM (titrated, usually from 46.2 µM), actives largely listed as inhibitors. DT40 Tdp1-/- hTDP1 cells, no CPT, ATP luminescence, 48 h; note: nearly all actives have a fitted effect of over 55% in size
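Growth kinetics read by CellTiter-Glo luminescence after ≥48 hr at 37 °C. Cells: DT40 Tdp1-/- stably carrying human TDP1, 400 per well, compound exposure in the absence of CPT (DMSO vehicle).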
Hits are given with their value; 0 = inactive; ? = inconclusive; - = no result shown. An excerpt weighted towards active compounds, which were near 17% of everything screened. Calls come from the whole dose curve; as a rule, active = well fitted curve in the direction sought with a large enough effect; inconclusive = small, poorly fitted or top-dose-only effect, or another doubt; inactive = no such curve, though single readings can be large; an effect the other way counts as inactive or inconclusive.

SMILES | TDP1 cell CPT | HT1080 IDH1KD tx | TGFb SMAD3 inh | HT1080-NT tox | HepG2 tox | DT40 TDP1 no CPT
CC(=NCCCn1ccnc1)c1c(O)n(C2CCCCC2)c(=O)[nH]c1=O | 0 | 0 | 0 | 0 | 0 | 0
CCC1=C(C)C(N2CCOCC2)=NP(N2CCOCC2)(N2CCOCC2)=N1 | 0 | 0 | 0 | 0 | 0 | 0
Cc1c(Cl)cccc1N1C(=O)NC(=O)/C(=C\c2cc(C)n(-c3cccc(C(=O)O)c3C)c2C)C1=O | 0 | 0 | 0 | 0 | 0 | 0
O=C(Nc1ccc(Cl)cc1)N1CC1 | 8.2µM | 0 | 0 | 0 | 0 | 14.6µM
Nc1nc2ccc(Cl)cc2c2nc(-c3ccco3)nn12 | 6.3µM | 0 | - | 0 | - | 8.9µM
Cc1ccc(OCC(=O)N2CCN(CCc3ccncc3)CC2)cc1C | 0 | - | 0 | - | 0 | 0
Cc1ccc(N2C(=O)NC(=O)/C(=C/c3ccc(-c4ccc(C(=O)O)c(Cl)c4)o3)C2=O)cc1 | 0 | 0 | 0 | 0 | 0 | 0
Cc1c(NP(=O)(C(C)(C)C)C(C)(C)C)c(=O)n(-c2ccccc2)n1C | 0 | 0 | 0 | 0 | 0 | 0
COC(=O)C1=C(c2ccc(S(C)(=O)=O)cc2)C[C@@H]2CC[C@H]1N2C(=O)N1CCOCC1 | 0 | 0 | 0 | 0 | 0 | 0
CN1C[C@H](C(=O)NC2(C)OC3(O)[C@@H]4CCCN4C(=O)[C@H](Cc4ccccc4)N3C2=O)CC2c3cccc4[nH]cc(c34)C[C@H]21 (some centres not stated) | 16µM | ? | 0 | ? | 0 | 16µM
NNC(N)=O | 0 | 0 | 0 | ? | 0 | 0
CCOP(=O)(OCC)C(NC(=O)c1cccc2ccccc12)C(Cl)(Cl)Cl (configuration not stated) | ? | 0 | 0 | 0 | 0 | 0
COc1ccc2[nH]cc(CCN)c2c1 | ? | 0 | 0 | 0 | 0 | 0
CCCCCCCCCOc1ccc2[nH]cc(CCN)c2c1 | 7.3µM | - | - | - | - | 8.2µM
CSc1ccc(CN2CCC2(C)C(=O)Nc2cccc(NS(C)(=O)=O)c2)cc1 (configuration not stated) | 18µM | 0 | 0 | 0 | 0 | 23µM
COc1ccc2c(C(=O)c3ccc(Cl)cc3)c(C)n(CC(=O)O)c2c1 | 0 | - | - | - | - | 0
Cc1cc(OC(C)C(=O)NCC2CCC(C(=O)O)CC2)c2c3c(c(=O)oc2c1)CCC3 (configuration not stated) | 0 | 0 | 0 | 0 | 0 | 0
CN(C)C(=O)Oc1c(Cl)cc(Cl)c2cccnc12 | 0 | 0 | 0 | 0 | 0 | 0
COc1cc2c(c(OC)c1OC)-c1ccc(OC)c(=O)cc1C(NC(C)=O)CC2 (configuration not stated) | 0.018µM | ? | 0 | 0.015µM | 0 | 0.0092µM
COC(=O)c1c(OCc2cccnc2)cc(=O)n2c1CCN(Cc1cc3c(cc1Cl)OCO3)CC2 | ? | - | - | - | - | 18.4µM
C/C(=N\Nc1ccccc1)c1c(O)[nH]c(=O)[nH]c1=O | 0 | 4.11µM | 0 | ? | 0 | 0
Cc1ccc(C[n+]2c(-c3ccc(C)cc3)cc(-c3ccc(C)cc3)cc2-c2ccc(C)cc2)cc1 | 0.92µM | 2.59µM | ? | 3.26µM | 0 | 0.581µM
Cc1c(C=C2C(=O)N(C)C(=S)N(C)C2=O)c2ccccc2n1CC(=O)NCC1CCCO1 (configuration not stated) | ? | 0 | 0 | 0 | 0 | ?
Cc1ccc(C)c(N2CCN(C(=O)c3cccn4c(=O)c5ccccc5nc34)CC2)c1 | ? | - | 0 | - | 0 | ?
Cc1cc(OC(=O)c2ccco2)c2c3c(c(=O)oc2c1)CCCC3 | 11.6µM | 0 | ? | 0 | 0 | 10.3µM
SMILES | TDP1 cell CPT | HT1080 IDH1KD tx | TGFb SMAD3 inh | HT1080-NT tox | HepG2 tox | DT40 TDP1 no CPT
CCOC(=O)N1CCN(c2ccc(Cl)c(Cl)c2)CC1 | ? | 0 | 0 | 0 | 0 | 13µM
CCCOC(=O)Cc1ccc(OCC(=O)N(CC)CC)c(OC)c1 | 0 | - | - | - | - | ?
CSc1cccc(NC(=O)C2CCN(C(=O)c3cnn(-c4ccccc4)c3-n3cccc3)CC2)c1 | 16.4µM | - | ? | - | 0 | 18.4µM
CC1NCCOC1c1ccccc1 (configuration not stated) | 0 | - | - | - | - | 0
CN1C(=O)NC(=O)/C(=C\C=C\c2ccccc2[N+](=O)[O-])C1=O | ? | 12µM | 11µM | ? | 0 | 5.8µM
CC(Cc1ccccc1Sc1ccc(O)cc1)N(C)C (configuration not stated) | ? | 0 | 0 | 0 | 0 | 21µM
O=C(NN=Cc1ccc(N(CCCl)CCCl)cc1)c1cccnc1 | 7.3µM | 0 | 0 | 0 | 0 | 9.2µM
CN1CC(CO)=C[C@H]2c3cccc4[nH]cc(c34)C[C@H]21 | 0 | - | - | - | - | 0
Cc1[nH]c2ccc(OCc3ccccc3)cc2c1CCN | 14.6µM | 0 | 0 | 0 | 0 | 13µM
C/C(=N\Nc1ccccc1)c1c(O)n(-c2ccccc2)c(=O)[nH]c1=O | 0 | 4.61µM | 0 | ? | 0 | 0
O=C(COc1ccc(Br)cc1)N1CCN(C2CCCC2)CC1 | 0 | 0 | 0 | 0 | 0 | 0
CC(N)C(=O)c1ccco1 (configuration not stated) | 0 | 0 | 0 | 0 | 0 | 0
CCCn1cc(C(=O)O)cn1 | 0 | 0 | 0 | 0 | 0 | 0
CCCCn1c(O)c(C(C)=NCC2CCCO2)c(=O)[nH]c1=O (configuration not stated) | 0 | ? | 0 | ? | 0 | 0
CC(C)(C)OC(=O)NCc1ccc(CNC(=O)c2[nH]cnc2C(=O)Nc2ccccc2F)cc1 | 13µM | 0 | 0 | 0 | 0 | 7.31µM
C/C(=C\c1csc(C)n1)[C@@H]1C[C@@H]2O[C@]2(C)CCC[C@H](C)[C@H](O)[C@@H](C)C(=O)C(C)(C)[C@@H](O)CC(=O)O1 | 0.0012µM | - | - | - | - | 0.0013µM
COCCNC(=O)c1c(NC(=O)c2ccc(Br)o2)n(Cc2ccccc2)c2nc3ccccc3nc12 | 18µM | 0 | 0 | 0 | 0 | ?

Bioassay records as filed in PubChem BioAssay.
